Counter-ions that a name gives are not always drawn. ± gives the standard deviation of the averaged measurements.
System: Danio rerio Tg(wt1b:EGFP) embryo, pronephros
Experiment: pronephric angle neck segment to proximal convoluted tubule (mean of left and right), fold change vs DMSO control; higher = larger pronephric angle
Details: 25 µM; exposure: 24-48 hpf
Procedure, shortened: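 Distances and angles describing the pronephros were computed by a Fiji macro from 16 reference points set manually on maximum projections of dorsal images. These images came from dechorionated Tg(wt1b:EGFP) zebrafish embryos held in agarose-filled 96-well plates after exposure to 25 μM compound in 0.5% DMSO, in HEPES-buffered E3 with 0.003% PTU, from 24 to 48 hpf at 28.5°C. Any value more than 2 SD from the feature mean was excluded. Features are stated as fold change relative to the mean of same-day DMSO-treated embryos.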

| Compound | pronephric angle neck segment |
| --- | --- |
| CC(C)c1cccc(C(C)C)c1O [Propofol] | 1.02 ± 0.14 |
| CC(CCc1ccccc1)NC(C)C(O)c1ccc(O)cc1 (stereo unspecified) [Nylidrin] | 1 ± 0.02 |
| CCC(C)C1O[C@]2(C=C[C@@H]1C)C[C@@H]1CC(C/C=C(\C)[C@@H](OC3C[C@H](OC)[C@@H](OC4C[C@H](OC)[C@@H](O)[C@H](C)O4)[C@H](C)O3)[C@@H](C)/C=C/C=C3\COC4[C@H](O)C(C)=CC(C(=O)O1)[C@]34O)O2 (stereo partly specified) [Avermectin B1a] | 1.14 ± 0.069 |
| CC(C)[N+](C)(CCC(C(N)=O)(c1ccccc1)c1ccccc1)C(C)C [Isopropamide iodide] | 0.983 ± 0.025 |
| C=CCN1CC[C@]23c4c5ccc(O)c4O[C@H]2C(=O)CC[C@@]3(O)[C@H]1C5 [Naloxone hydrochloride] | 1.05 ± 0.017 |
| CC(=O)OC1CN2CCC1CC2 (stereo unspecified) [Aceclidine Hydrochloride] | 0.99 ± 0.044 |
| CCC1(CC)C(=O)C=CNC1=O [Pyrithyldione] | 0.9934 ± 0.0041 |
| C=C1CC[C@@]2(O)[C@H]3Cc4ccc(O)c5c4[C@@]2(CCN3CC2CC2)[C@H]1O5 [Nalmefene hydrochloride] | 1.007 ± 0.0021 |
| CN1C[C@H](C(=O)N[C@]2(C)O[C@@]3(O)[C@@H]4CCCN4C(=O)[C@H](Cc4ccccc4)N3C2=O)C[C@@H]2c3cccc4[nH]cc(c34)C[C@H]21 [Dihydroergotamine tartrate] | 0.948 ± 0.015 |
| C#CCN(C)[C@H](C)Cc1ccccc1 [Selegiline hydrochloride] | 0.98 ± 0.017 |
| C[C@]12N[C@H](Cc3ccccc31)c1ccccc12 [Dizocilpine maleate] | 0.978 ± 0.071 |

From the supplement of paper PMC7366291
